About 2,600 (16%) of roughly 16,000 compounds were called active. Another 20% or so got no clear call; they are omitted. The list is a sample of the results. A number with no mark means an inactive call. Calls follow the shape of the dose curve; as a rule, active = well fitted curve in the direction sought with a large enough effect; inconclusive = small, poorly fitted or top-dose-only effect, or effect the other way; inactive = no such curve, though single readings can be large or run the other way.
Molecular target: Cytochrome P450 2D6 (Homo sapiens) (UniProt P10635)
Experiment: Cytochrome panel assay with activity outcomes
Conditions: recombinant CYP, pro-luciferin dealkylation, luminescence, p450-cyp2d6; series mostly up to 57.1 µM; activity, negative = inhibition: at the top concentration
% is scaled to controls: 0 for no effect and ±100 for the full control effect.

Cytochrome P450 2D6 (Homo sapiens), sequence (P10635 whole entry, looked up): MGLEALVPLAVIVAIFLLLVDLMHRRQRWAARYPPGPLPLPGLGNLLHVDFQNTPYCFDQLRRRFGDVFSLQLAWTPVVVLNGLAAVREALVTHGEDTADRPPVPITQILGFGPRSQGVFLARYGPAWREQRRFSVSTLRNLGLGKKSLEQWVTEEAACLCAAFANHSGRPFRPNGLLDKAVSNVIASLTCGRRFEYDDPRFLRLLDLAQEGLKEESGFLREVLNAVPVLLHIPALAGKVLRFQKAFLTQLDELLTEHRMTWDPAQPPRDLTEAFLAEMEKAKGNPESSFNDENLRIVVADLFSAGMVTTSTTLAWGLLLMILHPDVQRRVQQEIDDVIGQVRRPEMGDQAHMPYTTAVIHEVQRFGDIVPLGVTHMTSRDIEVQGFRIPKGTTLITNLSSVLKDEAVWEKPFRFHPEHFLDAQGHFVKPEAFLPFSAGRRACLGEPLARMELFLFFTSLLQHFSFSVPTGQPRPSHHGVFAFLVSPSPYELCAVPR

Structure (SMILES) | activity, negative = inhibition | AC50
Cc1nnc(SCc2nc(N)nc(Nc3ccccc3)n2)s1 | -19.5% | 
O=C(O)CCC(=O)N1CCc2cc(S(=O)(=O)N3CCCCC3)ccc21 | 4.95% | 
NCCCCCCCCCCNS(=O)(=O)c1cccc2c(Cl)cccc12 |  | 1.26 µM (active)
NCC[C@H](O)C(=O)N[C@H]1C[C@@H](N)[C@@H](O[C@H]2O[C@@H](CN)[C@@H](O)[C@@H](O)[C@@H]2O)[C@@H](O)[C@@H]1O[C@H]1O[C@@H](CO)[C@@H](O)[C@@H](N)[C@@H]1O | 3.98% [at 25.6 µM] | 
CNC(=O)c1nnn(Cc2ccccc2)c1NC(=O)C(F)(F)F | 14.6% | 
CCOC(=O)COc1ccc(/C=C/[N+](=O)[O-])c(OCC(=O)OCC)c1 | -6.43% | 
CCNC(=S)NNC(=O)c1cc(C2CC2)nc2ccccc12 | -6.71% | 
CC1CSc2nc3sc4c(c3c(=O)n21)CCCC4 (stereo unspecified) | -12.8% | 
O=C1[C@@H]2[C@H]3[C@H](O)[C@H](O)C/C(=N/OC[C@@H](O)COCc4ccco4)[C@@H]3CC[C@H]2C(=O)N1c1ccc(F)cc1F | 10.9% [at 11.4 µM] | 
Cc1ccc(NC(=O)NNS(=O)(=O)c2ccc(Br)cc2)cc1 | -4.79% | 
CCNS(=O)(=O)c1ccc(NS(C)(=O)=O)cc1 | -5.1% | 
COc1ccc(N2C(=O)CCC(C(=O)O)C2c2ccc(F)cc2)cc1 (stereo unspecified) | 1.51% | 
COC(Cc1nnc(SC)n1-c1ccccc1)OC | 10.6% | 
COc1ccc(-c2nc3cnc(Nc4ccccc4)nc3n(Cc3cccs3)c2=O)cc1 | 0.596% | 
Cc1ccc(C)c(-c2cc(C(=O)Nc3sc(C)c(C)c3C(N)=O)c3ccccc3n2)c1 | 2.56% | 
Cc1sc(NC(=O)C2CCCCC2C(=O)O)c(C(N)=O)c1C (stereo unspecified) | -2.17% | 
Cn1cccc1C(=O)N1CCC2(CC1)CCN(c1ncccn1)CC2 | -13.7% | 
O=C(CSCc1ccccc1Cl)NNC(=O)c1ccccc1 | 1.46% | 
Fc1cccc(CSc2ncnc3c2ncn3[C@H]2CCCS2)c1 | 8.45% [at 11.4 µM] | 
COC(=O)c1ccc(C2C(Oc3ccccc3)C(=O)N2CCc2ccc(OC)c(OC)c2)cc1 (stereo unspecified) | 6.39% | 
Nc1ncnc2c1ncn2[C@H]1O[C@@H](C(=O)O)[C@@H](O)[C@H]1O | 2.66% [at 11.4 µM] | 
CC(C)Cn1cnc2c(SCc3ccccn3)nc(N)nc21 | 6.1% [at 11.4 µM] | 
N[C@H](Cc1ccc(Cl)cc1)C(=O)O | -8.94% | 

Structure (SMILES) | activity, negative = inhibition | AC50
COC(=O)C/C=C\[C@H](C)[C@@H](OC)c1ccccc1Br | 12.6% [at 11.4 µM] | 
N#CCCn1c(=O)cnc2cnc(N3CCNCC3)nc21 | 1.14% | 
CC(C)c1ccccc1S(=O)c1ccccc1C(C)(C)O (stereo unspecified) | -12.8% [at 11.4 µM] | 
CS(=O)(=O)N1CCC[C@@]2(CCN(C(c3ccccc3)c3ccccc3)C2)C1 |  | 3.98 µM (active)
Cc1cc(N2CCN(C)CC2)nc2ccc(NC(=O)CCC(=O)NCc3ccco3)cc12 | -1.82% | 
O=C(Nc1nnc(COc2ccc(Cl)cc2)s1)c1ccc([N+](=O)[O-])cc1 | 11.5% | 
O=C(Nc1cccc(F)c1)N1CCCC2(CCN(S(=O)(=O)c3ccccc3)CC2)C1 |  | 12.6 µM (active)
CN1CCN(c2ncc3nc(-c4cccs4)c(=O)n(-c4ccccc4)c3n2)CC1 |  | inactive
CSc1nc2ccccc2cc1/C=C(\C#N)c1ccccc1 | -21.5% | 
COc1cc(C2SCCCCCCCCCCSC(c3ccc(O)c(OC)c3)SCCCCCCCCCCS2)ccc1O (stereo unspecified) | 6.94% [at 11.4 µM] | 
O=C(CNC(=O)c1cccs1)NCC(=O)OCc1ccc(Cl)cc1Cl |  | 3.55 µM (active)
O=C1O[C@H](CN2CCOCC2)CN1/N=C\c1ccc([N+](=O)[O-])o1 | -18.9% [at 25.6 µM] | 
Cn1c(=O)c2c(ncn2CN2CCN(Cn3cnc4c3c(=O)n(C)c(=O)n4C)CC2)n(C)c1=O | -3.86% [at 11.4 µM] | 
COC(=O)[C@@H]1CC[C@H](C)[C@@H](c2ccc(C)cc2)N1C(=O)c1ccc(/C=N\OC[C@@H](O)COCc2ccco2)cc1 | -0.0575% [at 11.4 µM] | 
COc1cc2c(cc1OC)-c1cc(NCc3ccccn3)nc(=O)n1CC2 | -23.8% | 
CCN1CCCC1CNC(=O)C1c2cc(OC)c(OC)cc2C(=O)N(C)C1c1cccnc1 (stereo unspecified) | 1.99% | 
COc1ccc(C(=O)N2CCC[C@@]3(CCN(Cc4cc(C(F)(F)F)cc(C(F)(F)F)c4)C3)C2)cc1 | -10.6% | 
COc1c(O)ccc2c1CN1CCc3cc4c(cc3[C@@H]1C2)OCO4 |  | 0.158 µM (active)
CCCCOC(=O)c1cc2c(cn1)[nH]c1ccccc12 | -13.7% | 
Cc1ccc(Nc2nc(Cl)nc(N(C)C#N)n2)cc1 | 1.15% | 
CC(C)N(CCNC(=O)C1CCC(=O)N1Cc1ccc(F)cc1)Cc1ccccc1 (stereo unspecified) |  | 1.26 µM (active)
Cc1ccc(NC(=O)C(=O)NCc2ccc(/C=C(/C#N)C(=O)NCc3cccnc3)o2)cc1 | -9.29% | 
COC(=O)c1ccc(/C=N\NC(=O)c2ccc(C)cc2Cl)cc1 | 7.06% | 

Reference: PubChem BioAssay AID1851 (National Center for Advancing Translational Sciences (NCATS), 2009)
